Most compounds without a hit are left out; they make up all but 3.7% or so of the library.
GPR7 antag: blocks human GPR7 receptor signaling; GPR7-expressing cells, fluorescence antagonist assay; inhibition, % at 4.4 µM; 290,000 tested, 1.1% active; AID 1861; in the data active = inhibition above about 16%, passing the limit was not always enough;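 also: cells stimulated with the agonist NPW; 0% = agonist with vehicle and 100% = vehicle without agonist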
Kir21 inh: inhibitors of mouse Kir2.1 inward-rectifier potassium channel | HEK293-Kir2.1, FluxOR thallium flux fluorescence; active compounds read low | 310,000 tested, 0.85% active | B-score at 10 µM | P35561;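 active = fluorescence ratio B-score at or below minus 3 SD of library scores, with starting-brightness B-score within 2 SD, cut at about -4.2 in these data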;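 also: channel flux triggered by added potassium and thallium sulfate stimulus; B-score of peak minus minimum fluorescence over baseline after thallium stimulus; more negative B-score means stronger Kir2.1 block with less thallium influx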
Target sequence (P35561 whole entry, looked up): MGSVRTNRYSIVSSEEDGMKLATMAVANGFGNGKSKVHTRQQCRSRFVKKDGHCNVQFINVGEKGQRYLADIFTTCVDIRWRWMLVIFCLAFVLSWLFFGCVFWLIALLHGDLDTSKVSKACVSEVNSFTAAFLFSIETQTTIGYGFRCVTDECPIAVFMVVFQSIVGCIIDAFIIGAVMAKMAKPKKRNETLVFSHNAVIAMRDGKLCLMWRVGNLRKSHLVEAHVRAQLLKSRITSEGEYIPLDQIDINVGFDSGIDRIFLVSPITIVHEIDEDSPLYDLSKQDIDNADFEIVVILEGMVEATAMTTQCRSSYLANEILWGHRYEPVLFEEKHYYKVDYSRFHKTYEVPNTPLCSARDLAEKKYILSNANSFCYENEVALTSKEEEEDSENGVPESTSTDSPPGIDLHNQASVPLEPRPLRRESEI
ANO1 block: mouse TMEM16A channel inhibition, primary screen | Q8BHY3 | HEK293 TMEM16A/YFP iodide influx fluorescence, ionomycin | normalized B-score (activity score, 25-100; higher = stronger inhibition) at 10 µM | 310,000 tested, 1.2% active | AID 588511;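 active = ratio plate-corrected score three or more library SD toward inhibition, starting fluorescence score within five deviations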;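 also: score derived from kinetic fluorescence span divided by baseline fluorescence per well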
ANO1 activ: activates or potentiates the mouse TMEM16A chloride channel | 340,000 tested, 0.3% active | HEK293 TMEM16A/YFP-H148Q/I152L, iodide quench fluorescence; active compounds read low | B-score at 10 µM | Q8BHY3 | AID 623877;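 active = fluorescence-ratio B-score plate-corrected deviation score at least 3 library SD below zero, with starting fluorescence score within 5 deviations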;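 also: channel opened by trigger with iodide after compound preincubation; score built on the fluorescence ratio of max minus min over baseline; more negative score means more quench and so TMEM16A activation or potentiation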
CHT PAM: human CHT allosteric activation; 310,000 tested, 0.49% active; B-score at 10 µM; AID 488977; CHT-expressing cells, membrane potential dye, choline EC20; active compounds read high; LV-AA mutant CHT in HEK293 cells; Q9GZV3;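 active = initial fluorescence not abnormally high and integrated response B-score, plate-corrected, over 3 SD above library mean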
CHT block: inhibits the human high affinity choline transporter. 310,000 tested, 0.86% active. AID 488975. B-score at 10 µM. Q9GZV3. CHT-expressing cells, membrane potential dye, choline response; active compounds read low;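 active = B-score over 3 SD under the library average, and starting fluorescence ratio not unusually high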;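 also: choline stimulus applied at its EC90 after an EC20 pre-addition; B-score computed on integrated fluorescence ratio after choline addition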
GPR7 antag conf: human GPR7 antagonism, confirmation assay; inhibition, % at 4.4 µM; GPR7-expressing cells, calcium fluorescence antagonist mode; 2,400 tested, 52% active; shares compounds with GPR7 antag; AID 1952; in the data active = inhibition above about 24%;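 also: stimulated with the GPR7 agonist NPW; 0% = agonist plus vehicle and 100% = vehicle alone without agonist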
MCHR1 antag: counter-screen for GPR7 antagonists: antagonists of human MCHR1; MCHR1-expressing cells, fluorescence antagonist assay; shares compounds with GPR7 antag; 2,400 tested, 62% active; inhibition, % at 4.4 µM; AID 2148; in the data active = inhibition above about 22%;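 also: 0% = vehicle with agonist and 100% = vehicle without agonist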
An asterisk follows results filed as active; i = inactive; . = not tested or not shown.

SMILES | GPR7 antag | Kir21 inh | ANO1 block | ANO1 activ | CHT PAM | CHT block | GPR7 antag conf | MCHR1 antag
Cc1nc2ccc([N+](=O)[O-])cc2c(=O)n1Cc1cccc(Br)c1 | 47* | 1.5 | i | i | i | i | 32* | 35*
CN1CCN(C(=S)c2cn(CCOc3ccccc3)c3ccccc23)CC1 | 27* | 0.59 | i | i | i | i | 20 | 11
CCOC(=O)C1(Cc2cccc(OC)c2)CCCN(S(=O)(=O)CC)C1 (stereo not given) | 27* | -0.52 | i | i | i | i | -1 | 0
COc1ccc(NC(=O)CSc2n[nH]c(C)c2[N+](=O)[O-])cc1 | 22* | 2.4 | i | i | i | i | 9 | 9
CCN(CC)c1nc(C(F)(F)F)nc2c1nnn2Cc1ccccc1 | -30 | -0.96 | i | i | i | i | . | .
COc1cc(CN2CCC(CO)(Cc3cccc(C(F)(F)F)c3)CC2)ccc1F | 34* | -1.5 | i | i | i | i | 18 | 44*
O=S(=O)(N/N=C\c1cccc(F)c1)c1ccccc1 | -23 | 1.4 | i | i | i | i | . | .
O=C(NC1CCCCC1)C(c1ccccc1)N(Cc1ccco1)C(=O)Cn1cnc2ccccc21 (stereo not given) | 22* | 1.5 | . | i | . | . | 17 | 14
O=C(c1cc(COc2ccc(F)c(F)c2)on1)N1CCN(C2CCCCC2)C(=O)C1 | 27* | 0.05 | i | i | i | i | 11 | 4
COc1ccc(OC)c(C(c2nnnn2CC2CCCO2)N2CCN(C)CC2)c1 (stereo not given) | -6 | 0.62 | i | i | i | i | . | .
C=CCc1cccc(Cl)c1OCCCNC1CCCC1 | 30* | -4.2 | i | i | i | i | 31* | 21*
NS(=O)(=O)c1ccc(CNC(=S)Nc2ccc(Cl)c(Cl)c2)cc1 | 33* | 2.3 | i | -5.3* | i | i | 41* | 40*
CC(NCCC1(Cc2ccccc2Cl)CCOC(C)(C)C1)c1cccs1 (stereo not given) | 28* | -4.9* | i | i | i | i | 31* | 20
Nc1nnc(CSCc2cccc(Br)c2)s1 | -2 | -2.4 | i | i | i | i | . | .
CCN1C(=O)c2ccccc2Sc2ccc(C(=O)NCCCN3CCCCC3)cc21 | 5 | -1 | i | i | i | i | . | .
Cc1cc(N2CCOCC2)nc(NCc2ccccc2)n1 | 23* | 0 | i | i | i | i | 60* | 72*
Cc1ccc(NC(=O)c2cc3c(=O)oc4ccc(C)cc4c3s2)nc1 | -7 | 1.9 | i | . | i | i | . | .
Cc1nonc1CN(C)C(=O)c1cc(COc2ccc(F)cc2Cl)on1 | 30* | 1.3 | i | i | i | i | 24 | 26*
Cc1cc(C)cc(NC(=O)NC(C)C2CCCO2)c1 (stereo not given) | 3 | -1.5 | i | i | i | i | . | .
O=C(c1coc2ccc(O)c(CN3CCOCC3)c12)C1CC1 | -8 | 0 | i | i | i | i | . | .
CCN1CCCc2cc(CN(CCN3CCOCC3)C(=S)Nc3cccc(OC)c3)ccc21 | 2 | 2.3 | i | i | i | i | . | .
CC(c1ccncc1)C(C)c1ccncc1 (stereo not given) | . | -0.95 | i | i | i | i | . | .
CC(C)(C)C(=O)Nc1nnc(SCC(=O)NC2CCCCC2)s1 | -15 | -0.44 | i | i | i | i | . | .
O=C(CCS(=O)(=O)c1ccccc1)Nc1nncs1 | 2 | -0.76 | i | i | i | i | . | .
COC(=O)c1ccc(-n2c(C)ccc2-c2ccccc2)cc1 | -8 | -1.5 | i | i | i | i | . | .
SMILES | GPR7 antag | Kir21 inh | ANO1 block | ANO1 activ | CHT PAM | CHT block | GPR7 antag conf | MCHR1 antag
CCn1nc(C)c(CN2CCC(C(=O)Nc3cccc(-c4cccc(Cl)c4)c3)CC2)c1C | 26* | -3.8 | i | i | i | i | 19 | 51*
O=c1cc(N2CCCCC2)c(-c2ccccc2)nn1Cc1ccc(Cl)cc1 | -4 | 2.4 | i | i | i | i | . | .
CCC1(C)CC2(CCCN(CCC(O)(c3ccccc3)c3ccccc3)C2)CCO1 (stereo not given) | 26* | -2.5 | i | i | i | i | 16 | 16
CN(C)CCOC(=O)COc1ccc(Cl)cc1 | . | . | i | i | i | i | . | .
Cc1nc(NCCO)c(C#N)c2c1COC(C)(C)C2 | 26* | 0.72 | i | i | i | i | -21 | -5
CC(=O)c1ccc(OCC(=O)N(C2CCCCC2)C2CCS(=O)(=O)C2)cc1 (stereo not given) | . | 0.6 | i | i | i | i | . | .
C=CCN1C(=O)S/C(=C/c2ccc(Sc3nc4ccccc4[nH]3)o2)C1=O | 54* | 0.04 | 100* | i | i | i | 37* | 75*
CN(c1ccccc1)S(=O)(=O)c1ccc(Cl)c(C(=O)NCC(c2ccco2)N2CCCC2)c1 (stereo not given) | . | . | . | i | . | . | . | .
Cc1ncsc1CCOC(=O)c1cccc([N+](=O)[O-])c1 | 22* | 0.66 | i | i | i | i | -18 | 34*
CCN(CC)c1nc(Nc2ccccc2)nc(Oc2ccc(=O)n(C)n2)n1 | 23* | -0.6 | i | i | i | i | -12 | -19
Cn1c(N)c(C(=O)COC(=O)c2cc(S(=O)(=O)NCc3ccccc3)ccc2O)c(=O)n(C)c1=O | . | . | . | i | . | . | . | .
Cc1nc2cc(NC(=O)N(C)c3ccc4ccccc4c3)ccc2o1 | 32* | . | i | i | i | i | 11 | 26*
Cc1cc([N+](=O)[O-])nn1CC(=O)Nc1c(C)n(C)n(-c2ccccc2)c1=O | 31* | 0.8 | i | i | i | i | -2 | 1
COc1cccc(NC(=O)Nc2nc(SC)ns2)c1 | -4 | -0.3 | i | i | i | i | . | .
CCOc1ccccc1CN1CCC(CO)(CCOc2ccccc2)CC1 | 27* | -1.5 | i | i | i | i | 6 | 4

Screens as filed in PubChem.
